Assay results: PubChem BioAssay (Tox21)
“And” between values parts separate entries of the source, which are not always exact repeats. Identical values can stand only once. Unmarked numbers belong to inactive results. Entries that show only a call come without a potency. The source made the active and inactive calls. Calls come from the whole dose curve; as a rule, active = well fitted cell-killing curve with a large enough effect in the repeat runs; inconclusive = weak or mixed curves, or effect the other way; inactive = flat fitted curve, though single readings scatter.

Assay: qHTS assay to identify small molecule HDAC inhibitors - cell viability counter screen (AID 1259365); note: nearly all actives have a fitted effect of over 50% in size
Conditions: HCT-116 viability, CellTiter-Glo ATP luminescence, 2 h; series mostly up to 92.4 µM
Excerpt: U.S. Tox21 Program National Center for Advancing Translational Sciences [NCATS] NIH Chemical Genomics Center [NCGC] U.S. Environmental Protection Agency [EPA] National Institutes of Environmental Health Sciences [NIEHS] National Toxicology Program [NTP] U.S. Food and Drug Administration [FDA] Tox21 Assay Overview: Histone deacetylases (HDACs) are a group of epigenetic enzymes that regulate gene expression by histone deacetylation. HDACs are capable of introducing epigenetic modifications and such aberrations contribute to the onset and progression of several human diseases, thus making HDACs a popular therapeutic target. For identifying endogenous class I/II HDAC inhibitors a homogenous, luminogenic HDAC I/II cell based assay was used to measure the relative activity of class I and II HDACs from cells. Wild type HCT-116 cells were used to screen Tox21 compound libraries for identifying class I/II HDAC inhibitors.
Tox21 Assay Protocol Summary: HCT-116 cells were dispensed at 1,500 per well in 5uL of culture medium into white solid bottom 1536-well plates (Greiner Bio-One, Monroe, NC) using a Multidrop Combi (Thermo Scientific, Waltham, MA) dispenser. The assay plates were incubated at 37 C and 5% CO2 for an overnight, and then 23nL of compounds dissolved in DMSO and positive control were transferred using a Pintool station (Wako, San Diego, CA). The assay plates were incubated at 37C and 5% CO2 for 2hr. After compound treatment, 4uL of CellTiter-Glo reagent (Promega Corporation, Madison, WI) was added to each well of the assay plates using Flying Reagent Dispenser (FRD, Aurora Discovery, San Diego, CA) and incubated the assay plates at room temperature for 30min. The luminescence signal was quantified using a ViewLux plate reader (Perkin Elmer, Shelton, CT).
Potency is the fitted concentration of half-maximal effect.

SMILES | Potency | activity change, negative = cytotoxicity
C/C=C/c1ccc(OCC)c(O)c1 | inactive | 
NNCCc1ccccc1 | inactive | 
CC(=O)CC(=O)Nc1ccc2[nH]c(=O)[nH]c2c1 | inactive | 
c1cnc2cc3c(cc2n1)C1CNCC3C1 | inactive | 
Cc1scc2c1N(C(=O)CN1CCN(C)CC1)c1ccccc1NC2=O | inactive | 
O=S(=O)(O)c1ccc2nc(-c3ccccc3)[nH]c2c1 | 23.2 µM (active) | 
CC(C)(C)NCC(O)c1cc(O)cc(O)c1 (stereo not given) | inactive | 
O=C1NCC2(CCN(CCc3ccccc3)CC2)O1 | inactive | 
CNCCC(Oc1ccc(C(F)(F)F)cc1)c1ccccc1 (stereo not given) | inactive | 
CCN1CCCC1CNC(=O)c1cc(S(=O)(=O)CC)c(N)cc1OC (stereo not given) | inactive | 
NC(=Nc1ccccc1)Nc1ccccc1 | inactive | 
BrC1CCC(Br)C(Br)CCC(Br)C(Br)CCC1Br (stereo not given) | inactive | 
O=C(O)c1cccc(C(=O)O)c1 | inactive | 
CCC(CO)(CO)COCC(CC)(CO)CO | inactive | 
CN(C)c1ccc2nc3ccc(=[N+](C)C)cc-3sc2c1 | 11.7 µM (active) and 24.3 µM (active) and 11.9 µM (active) | 
Oc1c(Cl)cc(Cl)cc1Sc1cc(Cl)cc(Cl)c1O | inactive | 
CO[Si](OC)(OC)c1ccccc1 | inactive | 
CCCCOCCOC(=O)c1ccccc1C(=O)OCCOCCCC | inactive | 
CC(=O)CC(C)=O | inactive | 
CCCCCCCCCCCCCCCCCl |  | -13.9% [at 19 µM]

SMILES | Potency | activity change, negative = cytotoxicity
CC1COC(=O)O1 (stereo not given) | inactive | 
Oc1ccc(Cl)cc1Cc1cc(Cl)ccc1O | inactive | 
c1ccc2c(c1)CCCC2C1=NCCN1 (stereo not given) | inactive | 
COc1cc(C(=S)N2CCOCC2)ccc1O | inactive | 
NC12CC3CC(CC(C3)C1)C2 | inactive | 
Nc1nc2ccccc2[nH]1 | inactive | 
OCCN1CCNCC1 | inactive | 
NC(Cc1ccc(Cl)cc1)C(=O)O (stereo not given) |  | 1.43% [at 0.349 µM]
Nc1ccc(O)cc1 | inactive | 
N[C@@H]1CONC1=O | inactive | 
CCCCN(CCO)CCCC | inactive | 
CC(=O)O[C@]1(C(C)=O)CC[C@H]2[C@@H]3C[C@H](C)C4=CC(=O)CC[C@]4(C)[C@H]3CC[C@@]21C | inactive | 
CN1C(=O)c2ccc([N+](=O)[O-])cc2C1=O | inactive | 
Oc1c(Cl)cc(Cl)c(Cl)c1Cc1c(O)c(Cl)cc(Cl)c1Cl | inactive | 
Nc1ccc2cc3ccccc3cc2c1 | inactive | 
CC(C)CCOC(=O)c1ccc(N(C)C)cc1 | inactive | 
C=C(C)C1CC=C(C)C(OC(C)=O)C1 (stereo not given) | inactive | 
NCCCCCC(=O)O | inactive | 
c1cc(C(c2ccc(OCC3CO3)cc2)C(c2ccc(OCC3CO3)cc2)c2ccc(OCC3CO3)cc2)ccc1OCC1CO1 (stereo not given) | inactive | 
Clc1ccc2c(c1)C(N1CCNCC1)=Nc1ccccc1O2 | inactive | 
